# Experimental data from ChEMBL document CHEMBL4513216, “Probing the Open Global Health Chemical Diversity Library for Multistage-Active Starting Points for Next-Generation Antimalarials” (ACS Infect Dis, 2020).
# Screen size: about 69,000 compounds; about 8,600 (12%) showed an effect of 50% or more. What follows is part of a selection rich in strong results, with near analogues and random picks from the rest.
# System: Plasmodium berghei
# Experiment: Screen against P. berghei liver stage (PbLuc), transformed with Luciferase, at 10uM
# Assay type: functional, HepG2
# Details: tested at 10 uM
row,SMILES,INHIBITION
1,CSc1ccc(C2CC(=O)Nc3c2c(=O)[nH]n3C(C)C)cc1 (stereo unspecified),19.8%
2,Cc1nnc(N2CCc3cncnc3C2)c(C#N)c1C,-5.08%
3,CC(C)NC(=O)c1cc(Br)c2c(c1)OCCO2,-48.4%
4,Cc1nc(CC(=O)NS(=O)(=O)c2cccc3cnccc23)cs1,6.33%
5,CNc1nc(CNC(=O)Nc2cccc(Cl)c2OC)cs1,3.263%
6,Clc1cc(Cl)cc(OCCN2CCC(n3cncn3)CC2)c1,62.4%
7,O=C(Nc1ccc(OC(F)F)cc1)N1CCC(c2nnc[nH]2)CC1,63.3%
8,COc1cccc(CN2CCCC2c2c(C)nn(C)c2C)c1 (stereo unspecified),-14.8%
9,Cc1c(-c2cnn(C)c2)nc(N)c(C#N)c1-c1ccc(CO)o1,88%
10,CN(CCO)c1ncc(-c2ccc(NC(=O)[C@@H]3CCCCN3)cc2)cn1,-4.82%
11,Cc1ccc(NC(=O)C2CSCN2C(=O)c2cnccn2)cc1C (stereo unspecified),23.25%
12,O=C(NCc1ccco1)[C@H]1C[C@@H]2CCN(c3nncs3)C[C@H]2O1,13.5%
13,CC(=O)N1CCN(CCCOc2ccccc2F)CC(C(N)=O)C1 (stereo unspecified),46%
14,CCCS(=O)(=O)NCc1nc(C)cc(N2CCCC2)n1,56.6%
15,CC(C)(C)CC(NC(=O)N1CCS(=O)(=O)CC1)C(F)(F)F (stereo unspecified),-47.8%
16,COc1cc(N(C)Cc2cc(C(C)(C)C)n[nH]2)ncn1,-45%
17,Cc1nc(C)c(C)c(NCCSCc2[nH]cnc2C)n1,-8.47%
18,CC(c1ccco1)N(C(=O)CNc1ccc(C#N)cc1)C1CC1 (stereo unspecified),21.5%
19,COCc1cccc(C(=O)N2C[C@@H]3CC[C@H]2CN(Cc2cscn2)C3)n1,-38.6%
20,Cc1ccc(CS(=O)(=O)N2Cc3c(CN(C)C)nn(C)c3C2)cc1,8.6%
21,CN(C)c1ccc(C(=O)N2CCCC(n3cncn3)C2)nn1 (stereo unspecified),0.411%
22,Cc1ccc(O)c(CNC2CCCN(Cc3noc(C4CC4)n3)C2)n1 (stereo unspecified),15.3%

row,SMILES,INHIBITION
1,CSCc1noc(CNC2CCCC(C)(C)C2)n1 (stereo unspecified),16.9%
2,COC1CCN(C(=O)c2ccccc2NCc2cccnc2)CC1,-30%
3,CC(C)c1nc2n(n1)CC(NCc1nnc(C3CC3)o1)CC2 (stereo unspecified),-2.53%
4,Cc1c(C(=O)NCCC2CN(C)CCO2)n(C)c2c(C)cccc12 (stereo unspecified),33.4%
5,Cc1nc(CN2CCC3(CCN(c4cnn(C)c4)C3=O)C2)cs1 (stereo unspecified),-17.2%
6,Cc1noc(C)c1CNC(=O)N(C)C1CCN(c2ccccc2)C1=O (stereo unspecified),31.2%
7,CS(=O)(=O)N1CC2(CCN(CC3CC3)C2)Cc2ccccc21 (stereo unspecified),21.7%
8,Cc1nc(C)c(Cn2ccnc2-c2cc(CN(C)C)cs2)s1,30.9%
9,O=C(Cc1cn2ccccc2n1)N1CCCC(n2cccn2)C1 (stereo unspecified),21.5%
10,CCS(=O)(=O)N1C[C@H]2CN(CC3CC3)C(=O)[C@H]2C1,-12.2%
11,Cc1nccn1CCC(=O)N1CCC2(CCC(=O)N(CC3CC3)C2)CC1,42.5%
12,Cc1cnn(CC2CCCN2Cc2noc(C(C)C)n2)c1 (stereo unspecified),25.6%
13,CNc1nc(C)c(C(=O)N2C[C@@H]3CC[C@H]2CN(c2cnccn2)C3)s1,-26.1%
14,c1cn2c(n1)CN(Cc1ccsc1)CC(Cn1cncn1)C2 (stereo unspecified),49.7%
15,Cc1nn(C)cc1CC(C#N)C(=O)Nc1cccc(O)c1 (stereo unspecified),3.58%
16,CNC(=O)[C@@H](C1CC1)N1CCC[C@H]1C(=O)NCC(C)C,-19.6%
17,O=C(c1ccc2c(c1)CCO2)N1CCN(c2cnccn2)CC1,-32%
18,CC(C)N1CCCCC1c1nc(N(C)C)ncc1I (stereo unspecified),-9.51%
19,CC(C)CN1C[C@@H]2C[C@H](C(=O)N3CCCC3)[C@H](C1)O2,31.5%
20,O=c1cc(N2CCCC2)cnn1CCc1cccc(F)c1,52.6%
21,c1ccc(OCCN2CCC(n3cncn3)CC2)cc1,37.4%
22,COc1c[nH]c(C(=O)N2CCN(c3cccc(Cl)c3)CC2)cc1=O,38.8%

row,SMILES,INHIBITION
1,CC(=O)N1CCN(c2ccc(Cl)nn2)C(=O)C1,40.8%
2,O=C1COC2(CCN(Cc3ccoc3)CC2)CN1,-0.813%
3,COCc1cc(N(C)Cc2cc(C(C)(C)C)n[nH]2)ncn1,-30.5%
4,CCc1c(C)nc2cc(C3CCN(Cc4cccnc4)C3)nn2c1O (stereo unspecified),-33.4%
5,O=C(Cc1cccc(Cl)c1)N[C@@H]1CCNC[C@H]1O,0.547%
6,CNc1cc(C2CN(C(=O)c3ccccc3)CCO2)nc(C)n1 (stereo unspecified),23.9%
7,CC(C)c1cc(C(F)(F)F)n2nc(C3CCN(S(C)(=O)=O)C3)cc2n1 (stereo unspecified),43.05%
8,CC(=O)c1cnc(NCCN2CCCC(c3ccccc3)C2)nc1C (stereo unspecified),23.3%
9,c1ncn(CC2CN(CCCOc3ccc4c(c3)OCO4)CCO2)n1 (stereo unspecified),36.1%
10,CC(C)c1noc(CN2CCCC2c2noc(C(C)C)n2)n1 (stereo unspecified),29.2%
11,CCS(=O)(=O)N1CCN(C(=O)C(C)C)CC2(CC(=O)N(C)C2)C1 (stereo unspecified),45.8%
12,CS(=O)(=O)N1CCC(C(=O)NC(Cc2ccsc2)c2nccs2)CC1 (stereo unspecified),38.1%
13,CC(C)CN1CC2(CCN(C(=O)C(O)c3cccc(Cl)c3)CC2)CC1=O (stereo unspecified),-28.9%
14,c1ccc(CN2CCc3ncnc(C4CC4)c3CC2)cc1,0.164%
15,CCNC(=O)[C@@H]1CCCN1[C@@H](C(=O)NC)C1CC1,51.9%
16,O=C(Nc1nc2c(s1)CN(S(=O)(=O)C1CC1)CC2)Nc1ccccc1F,64.5%
17,Cc1noc(CN(C)Cc2ccc3c(c2)OCO3)n1,19.2%
18,CN(C(=O)Nc1ccncc1)C1CCN(c2ccc(Cl)cc2)CC1,83.1%
19,CN1CCN(C[C@@H]2CN(Cc3c(Cl)cncc3Cl)C[C@@H]2CO)CC1,-56.2%
20,Cc1cnc(CNc2ccccc2CN(C)C(=O)c2cccs2)o1,55.6%
21,Cc1nnn2c1COC(CNCc1nccs1)C2 (stereo unspecified),-3.24%
22,Cc1ccccc1NC1CCN(C(=O)CCc2ccco2)CC1,-26.6%

row,SMILES,INHIBITION
1,Cc1cccc(CN2CCCC(c3nccs3)C2)n1 (stereo unspecified),43.6%
2,COCCC(=O)N1CCC2(CN(Cc3cccc(Cl)c3)C2)C1,81.2%
3,Cc1ccc(CN(C)C(=O)CN2CCCC(Cn3cncn3)C2)o1 (stereo unspecified),15.6%
4,CCCS(=O)(=O)N1C[C@H](N(C)Cc2ccco2)[C@@H]2OCCC[C@@H]21,40.4%
5,Cc1c(C(=O)N2CCC(C(=O)c3nc4ccccc4s3)CC2)cnn1C,11.025%
6,CC(=O)NCC(=O)NCC1Cn2nnc(-c3cccc(F)c3)c2CO1 (stereo unspecified),27.6%
7,CNC(=O)CC1CC2(CCN(c3ncccn3)CC2)c2ccccc21 (stereo unspecified),55.6%
8,Cc1cccc(Nc2nccnc2C2CCCN(CC(=O)N(C)C)C2)n1 (stereo unspecified),36.7%
9,Cc1cc(C(=O)N[C@H]2CN(CCC(N)=O)C[C@@H]2C2CC2)sc1C,50.5%
10,Cc1cc(C(=O)N2CCc3c(CN(C)C)nn(C)c3C2)[nH]n1,13.7%
11,CC(C)NC(=O)C1(CC2CC(c3ccc(F)cc3)=NO2)CCNCC1 (stereo unspecified),65.7%
12,O=C1[C@H]2CN(Cc3cccs3)C[C@H]2CN1c1ccsc1,14.8%
13,COc1cc2c(c(OC)c1OC)CCN(CCn1cncn1)CC2,52.6%
14,CCc1nccn1CCC(=O)N1CCCC1c1cncc(NC)n1 (stereo unspecified),2.365%
15,N#Cc1ccc(N2CCC(NS(=O)(=O)c3cccs3)CC2)c(F)c1,20.9%
16,CC1CN(C)CCN1C(=O)NCCCn1ccnc1 (stereo unspecified),60.1%
17,CC(C)N(C)Cc1cncc2c1CCN(CC(=O)N(C)C)C2,12.2%
18,N#CCc1ccc(NC(=O)N[C@H](CO)Cc2ccc(O)cc2)cc1,11.6%
19,c1cncc(CN2Cc3nccn3CC(Cn3cncn3)C2)c1 (stereo unspecified),5.41%
20,O=C(c1ccc(O)cn1)N1CCOC(c2ccc(Cl)c(Cl)c2)C1 (stereo unspecified),-19.2%
21,Cc1cccc(CN2Cc3[nH]nc(COc4cccnc4)c3C2)n1,34.9%
22,O=S(=O)(C1CC1)N1CCO[C@H]2[C@H](OCCN3CCCC3)CC[C@@H]21,-9.67%

row,SMILES,INHIBITION
1,Cc1cnn(CCCn2ncc(N3CCC(CN)C3)cc2=O)c1 (stereo unspecified),66.5%
2,CCc1nsc(N2CCCN(C(=O)COc3ccccc3)CC2)n1,53.8%
3,CCCN(C)CCC(=O)N1CCCC1Cn1cccn1 (stereo unspecified),-15.5%
4,CCc1noc(C2CCCCN2C(=O)c2cc(C)oc2C)n1 (stereo unspecified),78.1%
5,CCc1c(O)n(C(C)CC)c(SCC(=O)c2ccccc2)nc1=O (stereo unspecified),36.7%
6,O=C(N1CCOCC1)[C@@]12CCO[C@@H]1CCN(CC1CCCC1)C2,53.4%
7,Cn1cc(CN2CCCC(n3c(=O)oc4ccccc43)C2)cn1 (stereo unspecified),2.14%
8,CN(Cc1cccc(-n2cccn2)c1)c1cc(N2CCCC2)nc(N)n1,93.9%
9,Cc1nc(CO[C@H]2CN(C(=O)c3cccn3C)[C@@H]3COC[C@H]23)cs1,38.5%
10,c1ccc(COc2ccccc2CNC2CCc3ncnn3C2)cc1 (stereo unspecified),26.9%
11,NC(=O)C1CCN(C(=O)NCc2csc(Br)c2)CC1,16.9975%
12,Cc1cc(C(=O)N2CC[C@@H]3CN(CCC(C)C)S(=O)(=O)[C@@H]3CC2)no1,6.27%
13,CC(C(N)=O)N(C)CCCc1cc(-c2ccc(F)cc2)n(C)n1 (stereo unspecified),-52.5%
14,CC(=O)N1CCC2(CCN(C(=O)c3ccc(Cl)c(C(F)(F)F)c3)C2)C1 (stereo unspecified),50.9%
15,Cn1cc(C(=O)N2CCCC(C(=O)CCc3ccccc3)C2)cn1 (stereo unspecified),10.7%
16,CCOCC1CN(C(=O)c2ccncn2)Cc2cnn(C)c21 (stereo unspecified),1.48%
17,Cc1ccc(CN(C)C(=O)CN2CCCCC2Cn2cncn2)cc1 (stereo unspecified),74.2%
18,Cn1cc(CCC(=O)N2CCN(Cc3ccncc3)CC2)cn1,27.1%
